Test results taken from the supplement of paper PMC12067093, “Discovery and optimisation of a covalent ligand for TRIM25 and its application to targeted protein ubiquitination” (Chemical Science, 2025).
Of roughly 21,000 targets only a part is listed; those with the largest changes were picked by preference.

Compound: Cc1cc(ccc1-c1ccccc1)C(=O)N1CCCN(CC1)C(=O)CCl [compound 10]
Assay: probe-labelled cysteine peptide fold change vs DMSO (competition) (log2 fold change); higher = less target engagement (more negative = stronger competition)
Conditions: THP-1, incubation time: 4 h
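Also: competitive profiling in live THP-1 cells: cysteine peptides tagged with an iodoacetamide desthiobiotin (IA-DTB) probe, intensity after compound treatment relative to DMSO-treated cells.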

UniProt P36915, sequence (P36915 whole entry, looked up): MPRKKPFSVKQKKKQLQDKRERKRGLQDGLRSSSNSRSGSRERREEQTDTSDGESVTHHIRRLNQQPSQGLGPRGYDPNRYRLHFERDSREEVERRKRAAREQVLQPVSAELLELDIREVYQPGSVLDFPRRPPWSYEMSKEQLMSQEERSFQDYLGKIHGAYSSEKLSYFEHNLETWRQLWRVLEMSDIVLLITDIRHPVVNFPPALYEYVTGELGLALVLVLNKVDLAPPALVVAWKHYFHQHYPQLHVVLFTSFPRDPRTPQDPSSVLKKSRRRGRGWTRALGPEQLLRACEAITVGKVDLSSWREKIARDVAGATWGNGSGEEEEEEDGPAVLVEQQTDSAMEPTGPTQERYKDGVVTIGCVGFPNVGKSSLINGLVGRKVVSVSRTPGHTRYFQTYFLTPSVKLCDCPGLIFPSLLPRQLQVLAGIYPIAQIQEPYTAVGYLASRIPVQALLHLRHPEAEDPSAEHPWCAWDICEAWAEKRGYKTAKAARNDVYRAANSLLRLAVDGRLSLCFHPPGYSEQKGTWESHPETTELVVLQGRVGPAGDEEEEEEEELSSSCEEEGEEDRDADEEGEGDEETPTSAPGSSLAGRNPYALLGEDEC
UniProt Q9Y2X7, sequence (Q9Y2X7 whole entry, looked up): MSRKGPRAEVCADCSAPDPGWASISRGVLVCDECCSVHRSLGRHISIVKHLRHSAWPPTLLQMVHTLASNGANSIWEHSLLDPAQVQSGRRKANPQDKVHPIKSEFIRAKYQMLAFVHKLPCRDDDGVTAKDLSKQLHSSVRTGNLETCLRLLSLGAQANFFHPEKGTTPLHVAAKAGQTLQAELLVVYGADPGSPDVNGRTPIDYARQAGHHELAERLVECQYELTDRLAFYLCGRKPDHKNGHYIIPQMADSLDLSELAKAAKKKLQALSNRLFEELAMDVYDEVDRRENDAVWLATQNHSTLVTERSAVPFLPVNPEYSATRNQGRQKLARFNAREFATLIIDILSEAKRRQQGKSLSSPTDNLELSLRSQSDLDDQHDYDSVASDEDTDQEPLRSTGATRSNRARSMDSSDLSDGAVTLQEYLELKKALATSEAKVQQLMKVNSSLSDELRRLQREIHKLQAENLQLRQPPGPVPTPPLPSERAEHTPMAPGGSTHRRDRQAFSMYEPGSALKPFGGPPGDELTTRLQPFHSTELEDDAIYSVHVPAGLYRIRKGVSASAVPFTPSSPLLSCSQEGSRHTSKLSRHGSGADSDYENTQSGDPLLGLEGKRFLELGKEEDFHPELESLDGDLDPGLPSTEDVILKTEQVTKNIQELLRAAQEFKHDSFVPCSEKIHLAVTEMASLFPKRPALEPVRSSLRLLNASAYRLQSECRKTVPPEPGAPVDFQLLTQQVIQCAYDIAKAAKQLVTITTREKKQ
UniProt P49841, sequence (P49841 whole entry, looked up): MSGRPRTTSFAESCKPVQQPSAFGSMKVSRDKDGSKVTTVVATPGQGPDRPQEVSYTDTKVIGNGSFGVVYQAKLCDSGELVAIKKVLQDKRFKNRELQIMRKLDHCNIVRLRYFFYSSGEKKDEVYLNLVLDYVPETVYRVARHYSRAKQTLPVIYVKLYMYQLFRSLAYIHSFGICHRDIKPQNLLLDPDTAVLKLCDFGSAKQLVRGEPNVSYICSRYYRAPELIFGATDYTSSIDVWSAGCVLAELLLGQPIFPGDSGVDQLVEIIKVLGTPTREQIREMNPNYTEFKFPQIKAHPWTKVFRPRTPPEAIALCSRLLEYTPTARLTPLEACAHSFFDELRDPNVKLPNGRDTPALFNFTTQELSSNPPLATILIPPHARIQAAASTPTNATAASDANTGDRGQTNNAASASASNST
UniProt Q92664, sequence (Q92664 whole entry, looked up): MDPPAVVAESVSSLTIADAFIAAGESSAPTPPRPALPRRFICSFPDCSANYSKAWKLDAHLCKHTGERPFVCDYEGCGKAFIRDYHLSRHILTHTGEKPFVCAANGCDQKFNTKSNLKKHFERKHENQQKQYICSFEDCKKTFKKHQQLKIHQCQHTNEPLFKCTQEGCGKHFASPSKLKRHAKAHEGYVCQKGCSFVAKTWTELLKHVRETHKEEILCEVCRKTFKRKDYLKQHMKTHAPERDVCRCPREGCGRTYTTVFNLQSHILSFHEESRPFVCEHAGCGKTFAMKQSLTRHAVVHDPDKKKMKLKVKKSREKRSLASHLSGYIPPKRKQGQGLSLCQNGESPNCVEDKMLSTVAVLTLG
UniProt Q14192, sequence (Q14192 whole entry, looked up): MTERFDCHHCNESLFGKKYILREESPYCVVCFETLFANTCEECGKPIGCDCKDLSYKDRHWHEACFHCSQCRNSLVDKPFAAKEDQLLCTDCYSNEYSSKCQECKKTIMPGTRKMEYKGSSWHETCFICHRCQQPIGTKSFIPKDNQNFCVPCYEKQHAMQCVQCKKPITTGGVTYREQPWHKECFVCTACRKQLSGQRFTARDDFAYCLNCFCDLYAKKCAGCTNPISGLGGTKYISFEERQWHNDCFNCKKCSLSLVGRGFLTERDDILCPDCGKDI
UniProt Q9BY41, sequence (Q9BY41 whole entry, looked up): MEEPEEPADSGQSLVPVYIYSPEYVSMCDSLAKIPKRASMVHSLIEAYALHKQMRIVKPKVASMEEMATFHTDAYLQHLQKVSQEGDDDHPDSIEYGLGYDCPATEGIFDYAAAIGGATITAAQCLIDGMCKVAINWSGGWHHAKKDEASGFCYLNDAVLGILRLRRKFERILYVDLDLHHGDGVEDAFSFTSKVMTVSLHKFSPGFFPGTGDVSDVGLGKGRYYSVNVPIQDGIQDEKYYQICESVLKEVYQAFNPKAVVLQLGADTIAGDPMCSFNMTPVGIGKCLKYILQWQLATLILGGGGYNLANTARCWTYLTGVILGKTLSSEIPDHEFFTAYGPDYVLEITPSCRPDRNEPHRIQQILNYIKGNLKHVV
UniProt Q13642, sequence (Q13642 whole entry, looked up): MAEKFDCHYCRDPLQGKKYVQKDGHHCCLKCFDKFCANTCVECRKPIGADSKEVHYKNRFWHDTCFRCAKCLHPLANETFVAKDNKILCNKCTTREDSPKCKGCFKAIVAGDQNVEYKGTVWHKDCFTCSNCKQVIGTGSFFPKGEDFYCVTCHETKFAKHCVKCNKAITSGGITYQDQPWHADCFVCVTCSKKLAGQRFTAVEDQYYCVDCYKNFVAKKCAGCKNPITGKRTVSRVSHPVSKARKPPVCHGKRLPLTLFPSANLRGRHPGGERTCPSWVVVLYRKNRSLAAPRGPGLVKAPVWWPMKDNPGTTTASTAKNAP
UniProt Q99684, sequence (Q99684 whole entry, looked up): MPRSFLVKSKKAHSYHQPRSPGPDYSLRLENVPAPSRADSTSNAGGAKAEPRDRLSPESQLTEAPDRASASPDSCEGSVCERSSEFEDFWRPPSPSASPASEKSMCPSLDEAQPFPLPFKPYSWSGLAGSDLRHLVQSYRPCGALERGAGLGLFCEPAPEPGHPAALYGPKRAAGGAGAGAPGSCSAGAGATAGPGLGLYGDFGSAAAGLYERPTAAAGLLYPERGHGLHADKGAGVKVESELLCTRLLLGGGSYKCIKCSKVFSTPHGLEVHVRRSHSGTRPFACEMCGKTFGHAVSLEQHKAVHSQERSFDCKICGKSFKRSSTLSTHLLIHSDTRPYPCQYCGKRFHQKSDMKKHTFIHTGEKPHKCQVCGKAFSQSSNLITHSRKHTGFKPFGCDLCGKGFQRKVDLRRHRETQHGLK
UniProt Q8IY81, sequence (Q8IY81 whole entry, looked up): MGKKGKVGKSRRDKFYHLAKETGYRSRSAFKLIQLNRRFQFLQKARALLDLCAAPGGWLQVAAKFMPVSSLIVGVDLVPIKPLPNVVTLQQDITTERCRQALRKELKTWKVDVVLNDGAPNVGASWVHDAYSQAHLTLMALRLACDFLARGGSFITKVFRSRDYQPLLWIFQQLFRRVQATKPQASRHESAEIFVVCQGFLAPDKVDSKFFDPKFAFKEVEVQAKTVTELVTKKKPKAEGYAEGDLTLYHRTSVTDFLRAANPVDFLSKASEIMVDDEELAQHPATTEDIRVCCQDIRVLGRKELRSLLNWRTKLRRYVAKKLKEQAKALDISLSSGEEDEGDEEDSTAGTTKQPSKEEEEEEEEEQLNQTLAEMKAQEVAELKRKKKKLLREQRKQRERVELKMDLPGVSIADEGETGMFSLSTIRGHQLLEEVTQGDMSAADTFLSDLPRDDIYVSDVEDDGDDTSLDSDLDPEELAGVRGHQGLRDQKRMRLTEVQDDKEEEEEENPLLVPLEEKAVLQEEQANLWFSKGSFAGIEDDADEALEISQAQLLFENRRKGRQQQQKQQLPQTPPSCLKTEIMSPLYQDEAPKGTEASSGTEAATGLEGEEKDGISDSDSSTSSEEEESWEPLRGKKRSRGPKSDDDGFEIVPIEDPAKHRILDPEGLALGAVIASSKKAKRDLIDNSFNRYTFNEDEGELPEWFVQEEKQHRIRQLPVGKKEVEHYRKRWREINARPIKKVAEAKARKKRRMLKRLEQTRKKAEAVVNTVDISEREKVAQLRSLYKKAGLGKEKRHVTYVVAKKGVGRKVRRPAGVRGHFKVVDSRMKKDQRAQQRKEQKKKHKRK
UniProt O75487, sequence (O75487 whole entry, looked up): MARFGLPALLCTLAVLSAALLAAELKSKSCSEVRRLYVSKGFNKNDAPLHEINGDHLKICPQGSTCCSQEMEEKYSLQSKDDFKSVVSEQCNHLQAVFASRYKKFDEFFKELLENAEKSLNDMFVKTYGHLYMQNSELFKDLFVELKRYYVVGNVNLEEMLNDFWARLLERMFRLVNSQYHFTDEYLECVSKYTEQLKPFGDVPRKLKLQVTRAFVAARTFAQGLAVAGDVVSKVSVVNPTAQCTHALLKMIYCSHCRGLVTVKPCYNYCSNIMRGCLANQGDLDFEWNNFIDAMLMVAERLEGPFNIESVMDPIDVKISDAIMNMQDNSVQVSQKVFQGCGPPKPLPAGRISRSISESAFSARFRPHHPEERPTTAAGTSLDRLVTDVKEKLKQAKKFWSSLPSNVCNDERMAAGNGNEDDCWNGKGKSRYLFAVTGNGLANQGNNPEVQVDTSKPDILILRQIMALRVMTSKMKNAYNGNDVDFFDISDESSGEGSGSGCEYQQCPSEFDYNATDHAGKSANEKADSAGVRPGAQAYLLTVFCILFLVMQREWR

Target	probe-labelled cysteine peptide fold change (10 µM)	probe-labelled cysteine peptide fold change (50 µM)
FLCN_Q8NFG4_215_VFEAEQFGCPQR (UniProt Q8NFG4)	-0.0204	-0.54
GATD3B_A0A0B4J2D5_177_EFHQAGKPIGLCCIAPVLAAK<|>GATD3A_P0DPI2_177_EFHQAGKPIGLCCIAPVLAAK (UniProt P0DPI2)	-0.563	-1.98
GRHPR_Q9UBQ7_288_NCVILPHIGSATHR (UniProt Q9UBQ7)	0.293	0.0427
HEATR5A_Q86XA9_1635_QIICAAQEHVK (UniProt Q86XA9)	0.0658	0.171
GEMIN5_Q8TEQ6_1421_NEPEVEAEQPLCSSQSQCK (UniProt Q8TEQ6)	0.068	-0.124
HDAC8_Q9BY41_153_KDEASGFCYLNDAVLGILR (UniProt Q9BY41)	-0.0393	0.0564
GTF2B_Q00403_34+37_AGDMICPECGLVVGDR (UniProt Q00403)	0.105	0.0895
HCK_P08631_241_LSVPCMSSK (UniProt P08631)	-0.0986	0.102
GFM2_Q969S9_248_LLWNCNSNDGK (UniProt Q969S9)	-0.353	-0.937
GIT1_Q9Y2X7_576_KGVSASAVPFTPSSPLLSCSQEGSR (UniProt Q9Y2X7)	-0.316	-0.788
FGR_P09769_415_LIKDDEYNPCQGSK (UniProt P09769)	-0.148	-0.205
GOLGA3_Q08378_769_LGELQGEAASREDTICLLQNEK (UniProt Q08378)	-0.084	-0.193
GSK3B_P49841_335_LTPLEACAHSFFDELRDPNVK (UniProt P49841)	0.133	0.0393
HDDC3_Q8N4P3_133_CTPEGWSEHR (UniProt Q8N4P3)	0.13	-0.00995
GPC4_O75487_341_VFQGCGPPK (UniProt O75487)	-0.24	-0.0603
FTSJ3_Q8IY81_293_VCCQDIR (UniProt Q8IY81)	0.217	-0.481
HDAC4_P56524_777_LAVGCVVELVFK (UniProt P56524)	0.157	0.082
GNL1_P36915_365_YKDGVVTIGCVGFPNVGK (UniProt P36915)	-0.0143	-0.869
HERC2_O95714_1037_ISSCLDFEQHSR (UniProt O95714)	0.0441	0.321
FHL2_Q14192_275_GFLTERDDILCPDCGK (UniProt Q14192)	0.0254	-0.163
FHL1_Q13642_150_GEDFYCVTCHETK (UniProt Q13642)	0.107	-0.0472
GFI1_Q99684_155_GAGLGLFCEPAPEPGHPAALYGPK (UniProt Q99684)	-0.225	1.62
HDAC10_Q969S8_508_LLCVALGQLDRPPDLAHDGR (UniProt Q969S8)	0.15	0.0528
GTF3A_Q92664_191_AHEGYVCQK (UniProt Q92664)	0.112	-0.151
GATD3B_A0A0B4J2D5_176+177_EFHQAGKPIGLCCIAPVLAAK<|>GATD3A_P0DPI2_176+177_EFHQAGKPIGLCCIAPVLAAK (UniProt P0DPI2)	-1.14	-2.38
FRMD8_Q9BZ67_206_LDSFLPAHLCK (UniProt Q9BZ67)	-0.0859	-0.347
HAUS6_Q7Z4H7_662_VISDCECVPQK (UniProt Q7Z4H7)	0.0385	-0.547
GSTP1_P09211_102_DQQEAALVDMVNDGVEDLRCK (UniProt P09211)	0.0332	1.08
